The supplement of paper PMC10849652
Of roughly 7,900 targets only a part is listed; those with a hit were picked by preference. About 0.6% of all pairs of compound and target were hits. Values without a mark were called inactive.

Columns and labels:
Assay in all cases: log2 fold change, soluble protein after heating vs DMSO (PISA); higher = thermal stabilisation; K562 cells, 10 uM, 30 min; active = over 0.2 and 3.5 SD of the protein, either way, in both replicates (recomputed)
saracatinib = compound: CN1CCN(CCOc2cc(OC3CCOCC3)c3c(Nc4c(Cl)ccc5c4OCO5)ncnc3c2)CC1 [saracatinib]
In short: (§1)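 Thermal stability values are relative to control samples and come from duplicates. They are expressed as log2 fold changes. For measurement, K562 cells (2×10^6 cells/mL) received 10 μM compound for 30 min, and aliquots were heated for 3 min over 48°C-58°C, pooled, and extracted at 4°C in PBS with 0.5% NP-40. Soluble protein, the supernatant after 21,000xg for 90 min, was quantified by TMTpro 16plex LC-MS/MS with equalised channel sums.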

sotrastaurin = compound: CN1CCN(c2nc(C3=C(c4c[nH]c5ccccc45)C(=O)NC3=O)c3ccccc3n2)CC1 [sotrastaurin]
In short: as §1

alvocidib = compound: CN1CC[C@H](c2c(O)cc(O)c3c(=O)cc(-c4ccccc4Cl)oc23)[C@H](O)C1 [alvocidib]
In short: as §1

Tubastatin A = compound: CN1CCc2c(c3ccccc3n2Cc2ccc(C(=O)NO)cc2)C1 [Tubastatin A]
In short: as §1

[1] = compound: CNC(=O)C1=CC=CC=C1NC2=NC(=NC=C2Cl)NC3=C(C=C(C=C3)N4CCOCC4)OC
In short: as §1

defactinib = compound: CNC(=O)c1ccc(Nc2ncc(C(F)(F)F)c(NCc3nccnc3N(C)S(C)(=O)=O)n2)cc1 [defactinib]
In short: as §1

rucaparib = compound: CNCc1ccc(-c2[nH]c3cc(F)cc4c3c2CCNC4=O)cc1 [rucaparib]
In short: as §1

[2] = compound: CNc1nc(-c2ccc3c(N)n[nH]c3c2)cc(N2C[C@@H](C(=O)NC3CCCCC3)CC[C@H]2C)n1
In short: as §1

encorafenib = compound: COC(=O)N[C@@H](C)CNc1nccc(-c2cn(C(C)C)nc2-c2cc(Cl)cc(NS(C)(=O)=O)c2F)n1 [encorafenib]
In short: as §1

[3] = compound: COC(=O)[C@H](CCSC)NC(=O)C1=C(C=C(C=C1)NC[C@H](CS)N)C2=CC=CC=C2
In short: as §1

Sequence of UniProt Q15050 (Q15050 whole entry, looked up): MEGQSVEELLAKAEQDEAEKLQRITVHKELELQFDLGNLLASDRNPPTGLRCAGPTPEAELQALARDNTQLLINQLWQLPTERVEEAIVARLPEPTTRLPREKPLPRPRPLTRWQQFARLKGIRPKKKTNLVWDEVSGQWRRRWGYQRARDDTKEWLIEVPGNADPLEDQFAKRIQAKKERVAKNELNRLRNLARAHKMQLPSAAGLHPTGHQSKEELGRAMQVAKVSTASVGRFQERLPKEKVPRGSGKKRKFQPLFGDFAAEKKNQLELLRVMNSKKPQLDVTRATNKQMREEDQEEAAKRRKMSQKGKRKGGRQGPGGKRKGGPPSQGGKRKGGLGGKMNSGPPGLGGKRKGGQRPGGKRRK
Sequence of UniProt Q92930 (Q92930 whole entry, looked up): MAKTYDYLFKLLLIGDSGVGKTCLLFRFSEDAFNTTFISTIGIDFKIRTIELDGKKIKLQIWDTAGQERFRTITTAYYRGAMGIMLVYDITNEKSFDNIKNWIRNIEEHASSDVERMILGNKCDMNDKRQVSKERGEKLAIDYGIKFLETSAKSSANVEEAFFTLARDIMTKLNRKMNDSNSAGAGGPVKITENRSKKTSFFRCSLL
Sequence of UniProt Q5PRF9 (Q5PRF9 whole entry, looked up): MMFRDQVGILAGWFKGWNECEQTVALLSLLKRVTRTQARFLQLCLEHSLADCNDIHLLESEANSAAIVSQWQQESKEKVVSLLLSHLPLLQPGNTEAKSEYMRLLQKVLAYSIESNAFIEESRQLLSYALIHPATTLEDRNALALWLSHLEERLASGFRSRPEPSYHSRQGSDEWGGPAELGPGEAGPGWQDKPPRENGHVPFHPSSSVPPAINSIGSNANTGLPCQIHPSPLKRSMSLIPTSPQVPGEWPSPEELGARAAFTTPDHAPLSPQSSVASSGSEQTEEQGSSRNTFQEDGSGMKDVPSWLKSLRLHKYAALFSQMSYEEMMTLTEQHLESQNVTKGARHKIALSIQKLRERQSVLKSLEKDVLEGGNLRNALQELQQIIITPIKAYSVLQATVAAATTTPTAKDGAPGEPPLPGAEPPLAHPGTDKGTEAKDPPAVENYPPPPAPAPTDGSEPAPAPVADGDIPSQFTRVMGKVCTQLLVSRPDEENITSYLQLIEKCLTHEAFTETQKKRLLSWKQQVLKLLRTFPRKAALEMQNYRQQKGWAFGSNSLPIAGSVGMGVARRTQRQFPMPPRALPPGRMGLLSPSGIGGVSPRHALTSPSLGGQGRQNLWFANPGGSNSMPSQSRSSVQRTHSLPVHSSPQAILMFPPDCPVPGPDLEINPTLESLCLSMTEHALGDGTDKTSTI
Sequence of UniProt Q96I25 (Q96I25 whole entry, looked up): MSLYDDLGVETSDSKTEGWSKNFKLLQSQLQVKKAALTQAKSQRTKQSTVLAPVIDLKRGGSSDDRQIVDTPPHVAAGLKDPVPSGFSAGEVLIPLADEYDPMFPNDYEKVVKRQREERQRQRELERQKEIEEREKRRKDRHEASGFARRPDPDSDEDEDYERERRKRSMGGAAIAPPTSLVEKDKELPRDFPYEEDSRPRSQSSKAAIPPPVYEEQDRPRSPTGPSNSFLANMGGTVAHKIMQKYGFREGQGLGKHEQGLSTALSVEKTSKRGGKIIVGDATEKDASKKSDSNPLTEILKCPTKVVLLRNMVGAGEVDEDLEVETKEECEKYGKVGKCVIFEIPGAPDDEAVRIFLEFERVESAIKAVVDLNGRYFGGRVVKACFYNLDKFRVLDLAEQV
Sequence of UniProt Q9NTZ6 (Q9NTZ6 whole entry, looked up): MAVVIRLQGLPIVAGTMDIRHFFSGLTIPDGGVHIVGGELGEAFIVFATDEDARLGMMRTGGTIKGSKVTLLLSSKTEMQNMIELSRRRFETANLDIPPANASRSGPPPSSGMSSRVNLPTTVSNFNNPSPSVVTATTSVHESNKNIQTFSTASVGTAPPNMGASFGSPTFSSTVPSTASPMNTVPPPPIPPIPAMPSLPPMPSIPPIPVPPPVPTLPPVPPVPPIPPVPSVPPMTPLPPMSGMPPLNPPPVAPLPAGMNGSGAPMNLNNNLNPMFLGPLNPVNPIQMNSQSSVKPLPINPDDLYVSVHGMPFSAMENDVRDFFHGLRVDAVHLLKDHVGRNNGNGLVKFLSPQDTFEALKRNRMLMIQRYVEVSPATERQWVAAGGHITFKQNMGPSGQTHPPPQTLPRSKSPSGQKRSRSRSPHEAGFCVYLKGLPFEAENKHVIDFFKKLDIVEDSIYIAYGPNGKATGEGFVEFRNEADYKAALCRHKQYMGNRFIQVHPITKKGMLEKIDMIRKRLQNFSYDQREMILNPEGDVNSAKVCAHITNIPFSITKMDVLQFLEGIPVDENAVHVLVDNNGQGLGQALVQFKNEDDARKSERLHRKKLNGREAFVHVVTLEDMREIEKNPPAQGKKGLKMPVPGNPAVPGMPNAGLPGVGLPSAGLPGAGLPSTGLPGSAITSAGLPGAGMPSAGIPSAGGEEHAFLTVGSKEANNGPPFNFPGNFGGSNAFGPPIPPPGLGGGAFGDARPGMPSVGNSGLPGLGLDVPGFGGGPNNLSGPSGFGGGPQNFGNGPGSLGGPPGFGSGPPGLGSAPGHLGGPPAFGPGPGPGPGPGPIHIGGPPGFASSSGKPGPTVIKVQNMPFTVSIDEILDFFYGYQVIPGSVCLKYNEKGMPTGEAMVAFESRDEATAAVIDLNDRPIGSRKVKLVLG
Sequence of UniProt Q96EE3 (Q96EE3 whole entry, looked up): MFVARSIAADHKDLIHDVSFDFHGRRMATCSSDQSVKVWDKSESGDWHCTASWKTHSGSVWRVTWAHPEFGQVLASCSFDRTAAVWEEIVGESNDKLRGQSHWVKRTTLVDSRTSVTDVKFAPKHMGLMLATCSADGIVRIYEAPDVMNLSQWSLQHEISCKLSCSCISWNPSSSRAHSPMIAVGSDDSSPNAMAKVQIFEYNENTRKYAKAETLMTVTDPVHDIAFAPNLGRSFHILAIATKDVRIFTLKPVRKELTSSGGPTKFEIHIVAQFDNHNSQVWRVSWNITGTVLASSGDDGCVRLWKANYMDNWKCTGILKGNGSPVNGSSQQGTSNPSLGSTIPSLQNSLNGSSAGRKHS
Sequence of UniProt Q8TBN0 (Q8TBN0 whole entry, looked up): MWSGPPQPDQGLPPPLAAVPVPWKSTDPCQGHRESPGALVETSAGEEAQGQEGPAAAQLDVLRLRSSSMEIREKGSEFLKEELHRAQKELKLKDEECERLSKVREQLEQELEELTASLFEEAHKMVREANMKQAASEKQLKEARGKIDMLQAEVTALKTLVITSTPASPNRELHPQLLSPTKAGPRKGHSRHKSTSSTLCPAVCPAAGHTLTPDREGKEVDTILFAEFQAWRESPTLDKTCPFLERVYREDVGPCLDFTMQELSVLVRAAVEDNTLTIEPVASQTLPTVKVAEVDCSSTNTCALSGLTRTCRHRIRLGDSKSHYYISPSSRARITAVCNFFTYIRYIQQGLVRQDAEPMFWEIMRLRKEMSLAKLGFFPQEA
Sequence of UniProt Q9UKM9 (Q9UKM9 whole entry, looked up): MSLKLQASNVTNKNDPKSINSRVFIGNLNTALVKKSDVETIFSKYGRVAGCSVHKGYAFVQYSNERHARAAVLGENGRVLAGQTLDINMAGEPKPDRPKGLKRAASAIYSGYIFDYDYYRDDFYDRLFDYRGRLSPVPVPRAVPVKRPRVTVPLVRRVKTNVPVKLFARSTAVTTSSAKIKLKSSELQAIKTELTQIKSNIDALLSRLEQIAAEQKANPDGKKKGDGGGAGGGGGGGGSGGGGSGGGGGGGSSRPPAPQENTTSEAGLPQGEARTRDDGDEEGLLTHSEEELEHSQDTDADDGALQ
Sequence of UniProt P60602 (P60602 whole entry, looked up): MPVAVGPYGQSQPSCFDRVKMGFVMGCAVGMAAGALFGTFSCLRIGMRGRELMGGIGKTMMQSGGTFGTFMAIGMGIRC
Sequence of UniProt Q99496 (Q99496 whole entry, looked up): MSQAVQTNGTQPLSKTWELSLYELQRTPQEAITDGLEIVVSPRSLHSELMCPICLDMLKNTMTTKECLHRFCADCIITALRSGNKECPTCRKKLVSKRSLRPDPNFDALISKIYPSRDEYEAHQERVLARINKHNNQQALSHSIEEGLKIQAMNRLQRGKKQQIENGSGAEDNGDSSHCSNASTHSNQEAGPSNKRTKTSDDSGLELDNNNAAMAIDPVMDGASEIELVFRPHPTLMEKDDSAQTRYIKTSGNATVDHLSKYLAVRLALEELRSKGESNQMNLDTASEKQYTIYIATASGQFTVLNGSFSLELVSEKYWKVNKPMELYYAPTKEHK
Sequence of UniProt Q9UBS8 (Q9UBS8 whole entry, looked up): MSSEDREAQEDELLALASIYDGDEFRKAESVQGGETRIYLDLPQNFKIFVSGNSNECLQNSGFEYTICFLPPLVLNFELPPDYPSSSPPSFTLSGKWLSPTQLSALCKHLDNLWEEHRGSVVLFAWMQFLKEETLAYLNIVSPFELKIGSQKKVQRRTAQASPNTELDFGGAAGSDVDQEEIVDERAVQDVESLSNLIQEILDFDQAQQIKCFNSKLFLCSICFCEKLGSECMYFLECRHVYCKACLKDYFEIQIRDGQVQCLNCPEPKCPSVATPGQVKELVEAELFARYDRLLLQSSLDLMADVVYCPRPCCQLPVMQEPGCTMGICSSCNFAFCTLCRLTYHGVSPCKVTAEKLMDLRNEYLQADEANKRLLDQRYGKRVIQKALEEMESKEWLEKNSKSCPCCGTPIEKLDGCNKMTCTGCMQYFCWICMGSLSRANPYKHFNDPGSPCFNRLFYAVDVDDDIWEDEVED
Sequence of UniProt Q96EU6 (Q96EU6 whole entry, looked up): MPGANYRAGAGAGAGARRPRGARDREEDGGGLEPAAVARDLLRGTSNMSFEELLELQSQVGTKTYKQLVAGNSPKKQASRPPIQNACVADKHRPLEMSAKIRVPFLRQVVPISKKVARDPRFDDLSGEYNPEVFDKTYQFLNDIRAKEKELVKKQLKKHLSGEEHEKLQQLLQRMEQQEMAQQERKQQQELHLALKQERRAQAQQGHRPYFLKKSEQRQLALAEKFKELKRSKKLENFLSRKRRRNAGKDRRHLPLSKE
Sequence of UniProt Q5VUM1 (Q5VUM1 whole entry, looked up): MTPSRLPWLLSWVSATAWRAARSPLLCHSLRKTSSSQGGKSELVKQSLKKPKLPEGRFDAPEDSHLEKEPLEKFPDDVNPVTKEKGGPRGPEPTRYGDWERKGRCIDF

Target | log2 fold change (saracatinib) | log2 fold change (sotrastaurin) | log2 fold change (alvocidib) | log2 fold change (Tubastatin A) | log2 fold change [1] | log2 fold change (defactinib) | log2 fold change (rucaparib) | log2 fold change [2] | log2 fold change (encorafenib) | log2 fold change [3]
RAB3IL1 (UniProt Q8TBN0) | 0.007 | -0.02 | 0.06 | -0.02 | 0.023 | -0.042 | -0.005 | 0.001 | -0.03 | -0.022
SEC23IP (UniProt Q9Y6Y8) | -0.097 | -0.048 | -0.157 | 0.043 | -0.092 | -0.156 | -0.019 | -0.045 | 0.058 | 0.025
SERPINA7 (UniProt P05543) | 0.339 | 0.395 | 0.018 | -0.169 | 0.147 | 0.056 | -0.145 | 0.061 | -0.085 | 0.078
RUFY1 (UniProt Q96T51) | -0.037 | -0.174 | -0.041 | -0.012 | 0.045 | -0.071 | 0.032 | -0.09 | 0.077 | -0.02
RHEB (UniProt Q15382) | 0.047 | 0.04 | -0.008 | -0.054 | -0.032 | 0.002 | -0.084 | -0.011 | 0.025 | 0
RAC3 (UniProt P60763) | 0.036 | 0.11 | -0.042 | -0.081 | -0.064 | 0.011 | -0.134 | 0.085 | -0.07 | 0.027
SERINC3 (UniProt Q13530) | 0.002 | 0.119 | 0.134 | -0.06 | -0.043 | -0.016 | 0.006 | -0.216 | -0.017 | -0.065
RNF2 (UniProt Q99496) | 0.025 | -0.105 | -0.149 | 0.111 | 0.091 | -0.029 | -0.054 | -0.059 | 0.003 | 0.1
RBM12 (UniProt Q9NTZ6) | -0.04 | -0.12 | -0.191 | 0.074 | 0.008 | -0.27 | -0.109 | -0.02 | 0.061 | -0.052
RALY (UniProt Q9UKM9) | -0.091 | -0.031 | 0.041 | 0.226 | -0.01 | 0.089 | 0.221 | 0.066 | 0.073 | -0.021
RPL38 (UniProt P63173) | -0.018 | 0.01 | 0.088 | 0.014 | 0.027 | 0.126 | 0.093 | 0.044 | 0.003 | 0.037
SIRT2 (UniProt Q8IXJ6) | 0.031 | 0.136 | -0.023 | -0.015 | -0.038 | -0.015 | -0.033 | 0.181 | 0.014 | 0.025
SDHAF2 (UniProt Q9NX18) | 0.08 | -0.035 | -0.026 | 0.037 | 0.016 | -0.002 | 0.115 | -0.078 | -0.003 | 0.01
SCAMP2 (UniProt H3BUB6) | -0.149 | 0.171 | 0.253 | -0.056 | -0.043 | 0.088 | 0.072 | -0.155 | -0.311 | 0.096
SDHAF4 (UniProt Q5VUM1) | 0.139 | 0.072 | 0.079 | 0.086 | -0.037 |  | -0.067 | -0.032 | -0.01 | 
RALA (UniProt P11233) | 0.203 (active) | 0.05 | 0.013 | -0.008 | -0.045 | 0.017 | 0.002 | 0.086 | 0.033 | 0.004
RAB8B (UniProt Q92930) | 0.084 | -0.058 | -0.098 | -0.054 | 0.006 | -0.004 | -0.014 | 0.056 | -0.062 | -0.06
RPS18 (UniProt P62269) | -0.022 | 0.039 | 0.2 | 0.105 | 0.071 | 0.21 | 0.152 | 0.041 | 0.008 | 0.04
RPS25 (UniProt P62851) | -0.052 | 0.007 | 0.178 | 0.094 | 0.095 | 0.184 | 0.124 | 0.076 | 0.01 | 0.024
RRP36 (UniProt Q96EU6) | -0.021 | -0.067 | 0.211 | 0.17 | 0.073 | 0.351 | 0.057 | 0.007 | 0.092 | 0.05
RNF167 (UniProt Q9H6Y7) | -0.03 | 0.064 | 0.055 | -0.021 | 0.035 | 0.059 |  | 0.042 |  | -0.006
SEH1L isoform 1 (UniProt Q96EE3) | 0.009 | -0.022 | 0.018 | -0.015 | -0.029 | -0.012 | -0.016 | -0.053 | 0.025 | -0.007
RBM17 (UniProt Q96I25) | 0.005 | -0.039 | -0.018 | 0.065 | -0.03 | -0.174 | 0.055 | -0.025 | 0.05 | -0.044
RNF14 (UniProt Q9UBS8) | -0.02 | -0.042 | -0.112 | -0.014 | 0.007 | -0.096 | -0.015 | -0.043 | -0.027 | 0.042
ROMO1 (UniProt P60602) | 0.022 | -0.091 | 0.023 | 0.048 | 0.013 |  | -0.038 | -0.012 | 0.026 | 
RRS1 (UniProt Q15050) | -0.079 | -0.001 | 0.302 | 0.071 | 0.009 | 0.688 | 0.488 | 0.109 | 0.166 | 0.047
ROCK1 (UniProt Q13464) | -0.006 | -0.056 | -0.052 | -0.009 | -0.016 | -0.023 | 0.021 | 0.122 | 0.031 | -0.015
SEPTIN5 (UniProt Q99719) | 0.051 | 0.001 | -0.042 | -0.035 | -0.022 | 0.008 | -0.036 | 0.003 | -0.007 | -0.006
SAMD4B (UniProt Q5PRF9) | -0.349 | -0.036 | -0.059 | 0.167 | -0.132 |  |  | 0.096 |  | 
RBM25 (UniProt P49756) | -0.025 | -0.109 | -0.133 | 0.058 | -0.164 | -0.24 (active) | 0.03 | -0.091 | -0.094 | 0.014
